The record followed here is PubChem BioAssay.

The source made the active and inactive calls. How the calls were made is not given here.

This experiment can be described thus: Brca1-Bard1 BiLC signal decrease – luminescence, single concentration, counter-screen for Mdm2/MdmX interaction inhibitor project, confirmation (AID 504668). The conditions noted are these: Brca1/Bard1 bimolecular luciferase complementation counterscreen, at 8 µM, active compounds read high. For orientation: The purpose of a counterscreen is to sort out artefacts and off-target activity.
By inhibition is commonly meant how much of the control response was suppressed. Regarding `CCOC(=O)c1c(CN(C)C)n(C)c2c(O)c(N=NC(N)=O)c3ccc(Br)cc3c12`, the inhibition is 27.9% (active).
`CCCc1c(NC(=O)Nc2ccc(F)cc2)cnn1-c1ccccc1`: the inhibition is 29.3% (active).
On to `Oc1c(C(c2ccc(Cl)cc2)N2CCCC2)cc(Cl)c2cccnc12` (stereo not given), for which the inhibition is 32.9% (active).
On to `O=C(/C=C/c1ccc(Cl)cc1)c1ccc([N+](=O)[O-])o1`, for which the inhibition is 31.4% (active).
Take `c1ccc(CCc2nn3c(-c4ccncc4)nnc3s2)cc1`: the inhibition is 33.7% (active).
For `N=c1ccn2c(n1)OC1C(O)C(CO)OC12` (stereo not given), the inhibition was 45.7% (active).
For the molecule `COc1ccc(-c2cc(C(=O)NNC3=NCCC3)c3c(C)nn(-c4ccccc4)c3n2)cc1`, the inhibition was 34.3% (active).
For the molecule `CC(=O)NC(c1ccc(C)cc1)c1cc([N+](=O)[O-])c2cccnc2c1O` (stereo not given), the inhibition was 25% (active).
As for `Cc1cccc(NC(=O)Nc2cccc(Oc3c(F)c(F)c(F)c(F)c3F)c2)c1`, the figure is 32.5% (active); as for `COC1(OC)C(/C=C/c2ccc(C)cc2)C(C#N)(C#N)C1(OC)OC` (stereo not given), 35.3% (active); as for `CN1CCc2c(sc(NC(=O)c3ccc(S(=O)(=O)N4CCc5ccccc54)cc3)c2C(N)=O)C1`, 24.1% (active).
Consider `O=C(CCl)Nc1cccc(S(=O)(=O)N2CCCCCC2)c1`, for which the inhibition was 24% (active).
For the molecule `Cc1nnsc1C(=O)N/N=C/c1ccc2ccccc2c1O`, the inhibition is 30.1% (active).
For the molecule `OC(c1cc(C(F)(F)F)nc2c(C(F)(F)F)cccc12)C1CCCCN1` (stereo not given), the inhibition is 35.8% (active).
As for `O=C(CCCN1C(=O)/C(=C\c2cccc(Br)c2)SC1=S)Nc1cccnc1`, the inhibition was 24.4% (active).
With `CCCN(CCC)CCNC(=O)C1CCN(Cc2nc(-c3ccc(Cl)cc3)oc2C)CC1`, the inhibition is 30.3% (active).
For `Cc1ccc(C(=O)Nc2nc(-c3ccccn3)cs2)cc1S(=O)(=O)N1CCOCC1`, the inhibition was 23.2% (active).
For `CCOC(=O)/C=C/C(=O)Nc1ccc(Oc2ccccc2)cc1` the value was 24.1% (active); for `COc1ccc(C)cc1NC(=O)c1ccccc1NS(=O)(=O)c1ccc(Cl)s1`, 32.4% (active); for `CCOc1ccccc1CNC(=O)c1cc2oc3ccccc3c2n1C`, 26.3% (active).
As for `C=CCn1c(CNc2ccc(C)cc2)nnc1SCC(=O)N/N=C/c1ccc(O)cc1O`, the figure is 35.6% (active); as for `Cc1ccc(S(=O)(=O)c2nc(S(=O)(=O)c3ccccc3)sc2N2CCN(C)CC2)cc1`, 23.7% (active).
`O=C(/C=C/c1ccc2ccccc2n1)N1CCN(S(=O)(=O)c2ccccc2F)CC1`: the inhibition is 25.5% (active).
For the molecule `CCc1cc(C(=O)N2CCc3c([nH]c4ccccc34)C2c2ccc(OC)cc2F)no1` (stereo not given), the inhibition is 34.5% (active).
With `CN1CCN(C(=O)CCCN2C(=O)/C(=C/c3ccccc3)SC2=S)CC1`, the inhibition is 30.5% (active).
Take `O=C(Nc1ccc(F)c(Cl)c1)Nc1csc2ccccc12`: the inhibition is 35% (active).
`CCCC(O)(CCC)C(=O)NN(C(=O)CCl)c1cccc(C)c1`: the inhibition was 23.7% (active).
For the molecule `Cc1nc(NC(=O)/C=C/c2ccccc2)n[nH]1`, the inhibition was 32.9% (active).
As for `CCOC(=O)c1cccc2c1-c1ccccc1/C2=N/O`, the inhibition was 30.6% (active).
As to `CN(C)CCNC(=O)/C(=C/c1ccc(-c2ccc(Cl)cc2Cl)o1)NC(=O)c1ccccc1`, the inhibition is 26.3% (active).
For `COc1ccc(C(=O)N/N=C/c2cc(Br)ccc2O)cc1OC` the value was 29.6% (active); for `CCOc1cc(/C=N/NC(=O)Cc2ccc(C(F)(F)F)cc2[N+](=O)[O-])c(Br)cc1OC`, 30.8% (active); for `CC1CCN(CCCNC(=O)c2ccc3c(Cl)c4c(nc3c2)CCCC4)CC1`, 30.3% (active).
For the molecule `Cc1ccc(NC(=O)c2ccccc2NS(=O)(=O)c2ccc(F)cc2)cc1S(=O)(=O)N1CCCCC1`, the inhibition was 28.2% (active).
With `O=[N+]([O-])c1ccc2ncnc(Nc3ccc4c(c3)OCCO4)c2c1`, the inhibition was 29.6% (active).
For `Oc1c(CN2CCCC2)cc(COCc2ccccc2)c2cccnc12` the value was 32.2% (active); for `CCN(CC)c1ccc(/C=N/NC(=O)CCC(=O)NCc2ccccc2)c(O)c1`, 33.7% (active).
For `Cc1cccc(NS(=O)(=O)c2ccc(C)c(C(=O)OCC(=O)Nc3cc(C)on3)c2)c1`, the inhibition was 32.1% (active).
Consider `COc1cc2c(O)c3c(c(-c4ccc5c(c4)OCO5)c2cc1OC)C(=O)OC3`, for which the inhibition was 26.1% (active).
`CC(C)CCNC(=O)C(c1ccncc1)N(Cc1cccs1)C(=O)Cn1nnc(-c2ccc(F)cc2)n1` (stereo not given): the inhibition is 26.3% (active).
